Source: PubChem BioAssay AID463173 (ICCB-Longwood Screening Facility, Harvard Medical School, 2010)
Among all 52,000 compounds or so, about 4,300 (8.3%) were called active. This excerpt belongs to a sample that is enriched for actives. Values without a mark were called inactive. Rule as the data show it: active = survival mostly below about 52% (no sharp cut-off); inactive = mostly above about 56%.

tested on: DeltatarO mutant; assay: S. aureus survival, RN4220 and DeltatarO strains – OD600, teichoic acid synthesis inhibitors, primary screen (AID 463173); conditions: S. aureus RN4220 wild type/DeltatarO growth, OD600, 18 h, hits give low values, screened at 18.75 µg/mL (by protocol)

SMILES	survival
CC(C)C(=O)Nc1nnc(S(=O)(=O)N2c3ccccc3CC2C)s1 (stereo unspecified)	87%
COc1ccccc1/C=C/c1nc(C#N)c(N2CCCCC2)o1	75%
Fc1ccc(-c2cc(C(F)(F)F)nc(NCc3ccccc3)n2)cc1	85%
Cc1ccc(-n2nnnc2CNC(=O)C(C)C)cc1C	105%
COCCCn1c(=N)c(S(=O)(=O)c2ccccc2)cc2c(=O)n3cc(C)ccc3nc21	68%
CC(=O)c1ccc(NC(=O)Cn2ncc3c4ccccc4n(Cc4ccccc4)c3c2=O)cc1	73%
Clc1ccc(Nc2nc(-c3ccccc3)c3cc(Cl)ccc3n2)cc1	54%
Cc1ccc(S(=O)(=O)c2nnn3c2nc(NCCc2ccccc2)c2sccc23)cc1	65%
COc1cccc(CNC(=O)c2ccc3c(=O)n4nc(Nc5ccccc5)sc4nc3c2)c1	88%
Cc1ccc(SCc2nc(-c3ccc(C(=O)NCc4ccccc4Cl)cc3)oc2C)cc1	84%
COc1cc2c(cc1NC(=O)COc1ccc(Br)c(C)c1)oc1ccccc12	49%
C=Cn1c(C)c(C(C#N)=C(C#N)C#N)c2c1CCCC2	2% (active)
COc1ccc(-c2nc(C)c(CCNS(=O)(=O)c3cc(C)c(C)cc3C)s2)cc1	72%
CCCNC(=O)c1cc(-c2ccccc2)on1	95%
O=C1/C(=C/c2ccccc2O)CC/C1=C\c1ccccc1O	55% (active)
COc1ccc(NC(=O)c2c(NCc3cccc(F)c3)sc3c2CCCC3)c(OC)c1	69%
Cc1ccccc1CS(=O)(=O)c1ncc(Cl)c(C(=O)Nc2nnc(C(C)C)s2)n1	30% (active)
COc1ccc(CNC(=O)Cc2c(C(=O)O)c(C)cn2C)cc1	94%
COCCN(C(=O)c1ccco1)c1nnc(-c2ccc(F)cc2)s1	58%
CCN1CCN(C(=O)c2cnn(-c3ccc(F)cc3F)c2C2CCN(C(=O)OC(C)(C)C)CC2)CC1	86%
Cc1ccccc1-c1noc(-c2ccccc2OCC(=O)Nc2cccc([N+](=O)[O-])c2)n1	51%

SMILES	survival
Cc1ccc(CN(Cc2ccco2)C(=O)COc2cc(C)c(Cl)c(C)c2)cc1	58%
Cc1ccc(N2C(=O)CCSC23C(=O)N(Cc2ccc(F)cc2)c2ccccc23)cc1 (stereo unspecified)	90%
O=C(Nc1ccc2nn(-c3ccc(Cl)cc3)nc2c1)c1cc2ccccc2o1	65%
CCS(=O)(=O)c1ncc(N(Cc2ccccc2)Cc2ccco2)c(C(=O)Nc2cccc(Cl)c2C)n1	60%
CCOc1ccc(NC(=O)Cn2cc(C(=O)c3ccc(C)cc3)c(=O)c3cc4c(cc32)OCO4)cc1	70%
COc1ccc(NC(=O)CC2SC(=Nc3ccccc3)N(CCO)C2=O)cc1 (stereo unspecified)	95%
Cc1ccc(CSCC(=O)N2CCN(c3ccc(F)cc3)CC2)cc1	70%
COC(=O)CC(=O)CSc1nc(C)cc(C)c1C#N	80%
Cc1ccc(-c2nc3c(cnn3-c3ccccc3)c(=O)n2-c2ccc(Cl)cc2)cc1	44% (active)
CCOC(=O)c1ccc(CN(Cc2ccc(F)cc2)S(=O)(=O)c2ccc(F)cc2)cc1	87%
CCOC(=O)c1[nH]c(C)c(CCC(=O)NC(C)c2ccccc2)c1C (stereo unspecified)	83%
O=C(O)CSCCn1cccn1	93%
OCCN(Cc1ccccc1)Cc1ccccc1O	102%
COc1ccc(-n2nnc(C(=O)Nc3ccccc3F)c2N)cc1	68%
CN(C)c1ccc(C(CNC(=O)c2ccccc2Cl)N2CCCC2)cc1 (stereo unspecified)	81%
Cc1cccc(NC(=O)c2cc3c(=O)n(Cc4cccnc4)ccc3nc2C)c1	0% (active)
Cc1ccc(-n2c(=O)c3c(C)c(C(=O)N(C)C)sc3n(CC(=O)C(C)(C)C)c2=O)cc1C	107%
Cc1cccc(C(=O)NCC(c2cccs2)S(=O)(=O)c2cccs2)c1 (stereo unspecified)	81%
CCOc1ccc(-c2noc(CSc3nnc(-c4ccccc4)n3-c3ccccc3)n2)cc1	66%
CCCCOC(=O)c1ccc(NS(=O)(=O)c2c(C)nc3scc(C)n3c2=O)cc1	43% (active)
COc1ccc(N2CCN(C(=O)c3cccc4ccccc34)CC2)cc1	66%

SMILES	survival
CCOC(=O)c1cccc(Nc2ccc3cc(S(=O)(=O)N4CCCCC4)ccc3n2)c1	-1% (active)
CCOc1ccc(NC(=O)CCS(=O)(=O)c2cccc3nonc23)cc1	78%
O=C(Cc1ccccc1)Nc1sc2c(c1C(=O)Nc1ccccc1Cl)CCCC2	31% (active)
COc1ccc(-c2cc(-c3ccccc3)nc3c2COc2ccc(F)cc2-3)cc1	73%
Cc1cc(N2CCN(C)CC2)nc2ccc(NC(=O)Nc3ccc(Cl)cc3)cc12	72%
N#Cc1cccc(NC(=O)C2CCN(c3nc(-c4ccc(Cl)cc4)no3)CC2)c1	82%
Cc1cc(Br)ccc1NC(=O)CN1C(=O)c2cccnc2Sc2ccccc21	90%
Cc1c(Cl)cccc1-c1ccc(CNc2ccc3[nH]c(=O)[nH]c3c2)o1	51%
CCN(CC)C(=O)c1sc2c(c1C)c(=O)n(-c1ccc(Cl)c(Cl)c1)c(=O)n2Cc1ccccc1C#N	83%
O=C(NCC(c1cccnc1)N1CCc2ccccc2C1)C(=O)Nc1ccccc1F (stereo unspecified)	75%
CCOc1ccc(-n2c(SCC(=O)NCc3ccco3)nc3c([nH]c4ccccc43)c2=O)cc1	37% (active)
COc1ccccc1Nc1c2c(nc3ccc(NC(=O)c4cccc(OC)c4OC)cc13)CCCC2	46% (active)
Cc1ccc(Cl)cc1N1CCN(C(=O)C2CCN(Cc3nc(-c4ccc(Cl)cc4)oc3C)CC2)CC1	-9% (active)
COc1ccc(-n2c(-c3ccccc3F)nc3c(cnn3-c3ccc(C)cc3)c2=O)cc1	80%
COc1cccc(C(=O)c2sc3nc(-c4ccccc4)cc(C(F)(F)F)c3c2N)c1	37% (active)
CCS(=O)(=O)c1nc(S(=O)(=O)c2ccc(C)cc2)c(NC)s1	102%
Cc1ccccc1CSCc1ccc(C(=O)NCCc2ccccc2)o1	83%
Cc1ccc(Cl)cc1NC(=O)CCCn1c(=O)c2cccn2c2cccnc21	100%
O=C(CN1C(=O)CCc2cc(S(=O)(=O)N3CCOCC3)ccc21)NCc1ccc(F)cc1	93%
